# Screening data deposited in PubChem by National Center for Advancing Translational Sciences (NCATS).
# Shown are actives, neighbours in structure and some others; about 19% of the full set was active somewhere.
# ELG1 DNA repair: inhibitors of ELG1-dependent DNA repair in HEK293T cells; HEK293T ELG1-luciferase reporter, luminescence, 16 h; DNA damage induced by 5-fluorouridine; Potency, µM (series often up to 46.1 µM), without a hit: at the top dose activity change, negative = inhibition, hits mostly inhibitors; actives 2.3% (n = 330,000); AID 504467; also: potency is read from the fitted curve at half-maximal effect; nearly all actives have a fitted effect of over 55% in size
#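 In this reporter screen, reduction of luminescence relative to DMSO vehicle indicated activity. Compounds and 5-fluorouridine were added together to 2,000 cells per well, incubated for 16 hr at 37 °C, then developed with ONE-Glo.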
# DT40 TDP1 no CPT: qHTS for Inhibitors of human tyrosyl-DNA phosphodiesterase 1 (TDP1): qHTS in cells in absence of CPT. actives 15% (n = 420,000). DT40 Tdp1-/- hTDP1 cells, no CPT, ATP luminescence, 48 h. Potency, µM (top dose mostly 46.2 µM), for the others: at the highest dose activity change, negative = growth inhibition, most hits filed as inhibitors. AID 686978, 2013; also: potency is read from the fitted curve at half-maximal effect; nearly all actives have a fitted effect of over 55% in size
#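 Growth kinetics read by CellTiter-Glo luminescence after ≥48 hr at 37 °C. Cells: DT40 Tdp1-/- stably carrying human TDP1, 400 per well, compound exposure in the absence of CPT (DMSO vehicle).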
# TDP1 block: inhibitors of human tyrosyl-DNA phosphodiesterase TDP1; Q9NUW8; Potency, µM (titrated, usually from 130 µM), without a hit: top-dose activity change, negative = inhibition, hits mostly inhibitors; recombinant TDP1, AlphaScreen DNA substrate cleavage; AID 485290; actives 0.28% (n = 350,000); also: potency is read from the fitted curve at half-maximal effect; nearly all actives have a fitted effect of over 40% in size
# Target sequence (Q9NUW8 whole entry, looked up): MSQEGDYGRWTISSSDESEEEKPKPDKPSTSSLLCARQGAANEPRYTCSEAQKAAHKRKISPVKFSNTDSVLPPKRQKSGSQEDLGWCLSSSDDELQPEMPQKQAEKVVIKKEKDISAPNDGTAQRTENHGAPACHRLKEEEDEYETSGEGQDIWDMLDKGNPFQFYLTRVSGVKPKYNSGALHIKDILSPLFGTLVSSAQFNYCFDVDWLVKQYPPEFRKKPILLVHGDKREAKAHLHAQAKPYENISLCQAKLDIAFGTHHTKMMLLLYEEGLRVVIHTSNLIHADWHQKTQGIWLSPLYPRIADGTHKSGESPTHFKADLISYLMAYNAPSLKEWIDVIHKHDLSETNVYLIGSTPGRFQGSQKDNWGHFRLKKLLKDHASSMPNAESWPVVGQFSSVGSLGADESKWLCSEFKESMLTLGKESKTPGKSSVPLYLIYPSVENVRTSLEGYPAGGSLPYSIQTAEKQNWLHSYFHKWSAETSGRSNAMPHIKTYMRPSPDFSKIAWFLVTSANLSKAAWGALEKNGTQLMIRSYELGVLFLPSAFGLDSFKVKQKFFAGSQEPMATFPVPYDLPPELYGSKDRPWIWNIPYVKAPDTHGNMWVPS
#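 Compounds were preincubated with Tdp1 (1 nM final) for 15 min at room temperature before substrate (15 nM final) started a 5 min reaction; beads (10 ug/ml final) were then added for 10 min before AlphaScreen detection.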
# Giardia killer: Giardia lamblia killing | Giardia lamblia trophozoite viability | activity change, % at 7.66 µM, hits read low | actives 0.15% (n = 340,000); in the data active = activity change below about -80%; inconclusive = between about -30% and that limit;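 also: parasites exposed to compound for two days anaerobically before the ATP read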
#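 Giardia trophozoites, 100 cells per well, were exposed to compounds for 48 hrs at 37 deg C under anaerobic conditions; viability was then read as ATP content by bioluminescence after 15-30 min at room temperature.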
# IL1B secr inh: inhibitors of inflammasome signaling (IL-1 beta secretion); THP-1 LPS/ATP IL-1B secretion, AlphaLISA, 16 h; stronger effect = lower value; activity change, % at 57.5 µM; actives 4.7% (n = 360,000); AID 743279; in the data active = activity change below about -50%; inconclusive = mostly about -30% to -49%
#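 THP-1 cells pretreated 1 hr with compounds (up to 57.5 uM final), then stimulated with LPS (250 ng/mL final) plus ATP (1.25 mM final); secreted IL-1B measured by AlphaLISA after 16 hr, decreased signal indicating inhibition.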
# DT40 TDP1 CPT: DT40-hTDP1 cell growth loss with CPT. chicken DT40 Tdp1-/-;hTDP1 cells + 20 nM CPT, ATP luminescence, 48 h. AID 686979. Potency, µM (titrated, usually from 46.2 µM), for inactives: top-dose activity change, negative = growth inhibition, most hits filed as inhibitors. actives 12% (n = 420,000); also: potency is read from the fitted curve at half-maximal effect; nearly all actives have a fitted effect of over 55% in size
#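 Chicken DT40 Tdp1-/- cells stably complemented with human TDP1 were seeded at 400 cells/well in medium containing 20 nM camptothecin, exposed to pin-transferred compounds, and grown at 37 °C for at least 48 hr. Viability was read as ATP luminescence.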
# Starred values were filed as active, the others as inactive; ? = inconclusive; . = no result given; [ ] = dose if it differs, or a comment. Unless noted, calls follow the shape of the dose curve; as a rule, active = well fitted curve in the direction sought with a large enough effect; inconclusive = small, poorly fitted or top-dose-only effect, or another doubt; inactive = no such curve, though single readings can be large; an effect the other way counts as inactive or inconclusive. % is scaled to controls: 0 for no effect and ±100 for the full control effect.
SMILES,ELG1 DNA repair,DT40 TDP1 no CPT,TDP1 block,Giardia killer,IL1B secr inh,DT40 TDP1 CPT
C=CCn1c(SCC(=O)Nc2ccc(F)cc2)nc2ccccc2c1=O,?,?,2%,-20,?,-24%
Cc1c(C(=O)NCc2ccccc2C(F)(F)F)sc(=O)n1Cc1ccc(S(=O)(=O)N(C)C)cc1,.,21µM*,.,.,-20,?
O=S(=O)(Nc1cc(F)ccc1F)c1cccc2nonc12,11%,13%,-3%,-13,23,-14%
COc1cc2nc(C3CCC3)n(NC(=O)c3ccco3)c(=O)c2cc1OC,-16%,3%,-3%,15,-57*,1%
O=C1[C@H]2[C@@H](C(=O)N1c1cc(Cl)cc(Cl)c1)[C@]1(C(=O)Nc3ccccc31)N1CCC[C@@H]21,?,-6%,2%,-14,0,-26%
Nc1nc2[nH]c(=O)cnc2c(=O)[nH]1,.,.,2%,.,.,.
CCCCn1c(=O)[nH]c(=O)c2c1nc(-c1ccc(OCCC)c(OCC)c1)n2CCOC,6.5µM*,?,2%,-12,34,4%
CCOc1ccc2[nH]c(=O)c(CN(Cc3nnnn3Cc3ccco3)C3CCCCC3)cc2c1,10µM*,12µM*,.,0,-20,?
CCCCCCOc1ccccc1C(N)=O,.,16µM*,5%,.,.,?
Cc1ccc(-c2nnc3c4ccccc4c(C)nn23)cc1S(=O)(=O)N1CCN(CCO)CC1,?,18µM*,8%,7,?,?
O=[N+]([O-])c1ccccc1S(=O)(=O)Nc1ccc2c(c1)OCCO2,-2%,?,6%,-5,-10,?
CCOC(=O)c1cc(-c2ccccc2)sc1NC(=O)CCN1C(=O)c2ccccc2C1=O,?,?,1%,-9,3,-20%
CC(=O)N1N=C(c2cccc(NS(C)(=O)=O)c2)CC1c1cccs1 (centres undefined),-11%,-2%,0%,-4,52,-6%
CC1CCCCC1NC(=O)CCN1C(=O)C2C3C=CC(C3)C2C1=O (centres undefined),9%,-5%,2%,-17,9,1%
CCOC(=O)c1[nH]c(C)c(C(=O)N2CCc3ccccc32)c1C,-2%,0.92µM*,5%,-2,108,0.82µM*
Cc1cc(OCC(=O)OC(C)C(=O)Nc2ccc(N3CCOCC3)cc2)ccc1Cl (centres undefined),25%,17%,2%[56.1 µM],6,4,-6%
CCN(CC)c1ccc(/C=N/NC(=S)NCc2ccc(OC)cc2)cc1,?,?,6%,-10,?,-17%
Brc1ccc(OCCN2CCOCC2)cc1,8%,0%,4%,-2,-2,-2%
COc1cc(CCC(=O)OCC(=O)Nc2ccc(F)cc2F)cc(OC)c1OC,-28%,0%,.,27,12,-5%
COc1ccc(Cl)cc1S(=O)(=O)n1cnc2ccccc21,-3%,?,3%,-19,7,23µM*
N#Cc1nccnc1S(=O)(=O)c1cccs1,?,1µM*,0%,8,-98*,0.65µM*
O=C(Nc1cccc(Cl)c1)c1ccccc1,?,-24%,.,-20,6,-23%
Cc1nn(-c2ccc(F)cc2)c(C)c1CNC(=O)c1ccc(-n2cc(NC(=O)c3ccoc3)cn2)cc1,.,12µM*,.,.,.,-15%[9.04 µM]
CCCCn1c(SCC(=O)NC2CCS(=O)(=O)C2)nc2cc(S(N)(=O)=O)ccc21 (centres undefined),-4%,-4%,-1%,-13,12,-12%
Cc1oc(-c2cccc(Cl)c2)nc1Cn1c(SCc2ccc(F)cc2)nc2cccnc21,.,26µM*,2%,.,.,26µM*
CCN(c1ccccc1)S(=O)(=O)c1cc2c3c(c1)CCN3C(=O)CC2,6%,.,-3%[0.505 µM],.,.,.
